Data published in PubChem BioAssay AID686971 (National Center for Advancing Translational Sciences (NCATS), 2013).
Among all 360,000 compounds or so, about 7,500 (2.1%) were called active. Another 8% or so got no clear call; they are omitted. The full list was thinned out, with actives kept by preference. Unmarked numbers belong to inactive results. Calls follow the shape of the dose curve; as a rule, active = well fitted cell-killing curve with a large enough effect; inconclusive = small, poorly fitted or top-dose-only effect, or effect the other way, or another doubt; inactive = no such curve, though single readings can be large or run the other way.
Potency is read from the fitted curve at half-maximal effect.

Test: qHTS for induction of synthetic lethality in tumor cells producing 2HG: qHTS for the HT-1080-IDH1KD cell line;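 as to activity, negative = toxicity: 0% = DMSO wells and -100% = cell-free medium wells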
Settings: HT-1080 IDH1 knockdown viability, ATP luminescence, 48 h; series mostly up to 46.1 µM; activity, negative = toxicity: at the top concentration
Summary of the method: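 Viability of IDH1-knockdown HT-1080 fibrosarcoma cells was assessed by CellTiter-Glo after 48 h at 37 °C with titrated compound; concentration-effect curves were classified by fit quality and response size.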
With CCCNC(=O)c1cc2c(c(-c3cccc(-c4ccc(C#N)cc4)c3)n1)[C@@H](CCO)N(C(=O)CC)C2 the “activity, negative = toxicity” value was -28.2%.
In the case of CCc1nnc(NC(=O)c2ccco2)s1, the “activity, negative = toxicity” value is reported as 0.444%.
With N=C1C(c2nc3ccccc3[nH]2)=C(O)CN1NC(=O)c1c[nH]c2ccccc12 the “activity, negative = toxicity” value was 4.62%.
For COc1ccccc1N1CCN(C(=O)c2cc(=O)c3cc(C)cc(C)c3o2)CC1, the Potency was 0.0103 µM (active).
With CCCc1cc(=O)[nH]c(SCC(=O)OCc2ccccc2)n1 the “activity, negative = toxicity” value was 0.689%.
In the case of O=C(OCC(=O)N1CCCCCC1)c1cccc(Cl)c1Cl, the “activity, negative = toxicity” value is reported as 16.8%.
For CC1(C(=O)NS(=O)(=O)c2ccccc2)CCN1C(=O)C/C=C/c1ccccc1 (stereo not drawn), the “activity, negative = toxicity” value was 24%.
With CC(C)NC(=O)c1ccc(Cl)cc1Cl the “activity, negative = toxicity” value was 8.03%.
For COc1ccc(NC(=O)CSc2nnnn2-c2cccc(OC)c2)cc1, the “activity, negative = toxicity” value was -2.36%.
With Oc1c(Cl)cc(Cl)cc1/C=N/c1ncn[nH]1 the “activity, negative = toxicity” value was 11.8%.
With Fc1cccc(Cc2c(-c3cccc(Cl)c3)nc3ccc(Br)cn23)c1 the “activity, negative = toxicity” value was -22.4%.
In the case of CC1=NNC(=O)C1CCC(=O)N/N=C(\C)c1ccc(Cl)cc1 (stereo not drawn), the “activity, negative = toxicity” value is reported as 0.912%.
With O=C(NCCc1ccc(Cl)cc1)c1cccc(N2CCCC2=O)c1 the “activity, negative = toxicity” value was -1.86%.
In the case of C/C(=N\NC(=O)Cc1ccc(Cl)cc1)c1ccccn1, the Potency is reported as 2.51 µM (active).
In the case of CCN(CC)C(=O)C1=C(C)N(Cc2ccc(OC)cc2)C(=O)C(CC(=O)NCCCCc2ccccc2)C1 (stereo not drawn), the “activity, negative = toxicity” value is reported as -0.484%.
For O=C(COC(=O)c1ccc(S(=O)(=O)N2CCCCCC2)cc1)Nc1ccccc1C(F)(F)F, the “activity, negative = toxicity” value was -2.66%.
In the case of O=C(Nc1cccc(Cl)c1)c1cc([N+](=O)[O-])ccc1N1CCN(CCO)CC1, the “activity, negative = toxicity” value is reported as -0.581%.
In the case of COc1ccc(CCNC(=S)N2CCN(S(=O)(=O)c3ccc(Cl)cc3)CC2)cc1, the “activity, negative = toxicity” value is reported as -13.5%.
With Cc1ccc(C(=O)Nc2nc3ccc(Cl)cc3s2)o1 the “activity, negative = toxicity” value was -6.86%.
For Cc1ccc(N(Cc2cc3ccccc3[nH]c2=O)C(=O)c2cccs2)cc1, the “activity, negative = toxicity” value was 0.252%.
With Oc1ccccc1N1CCN(C(=S)NCc2ccccc2)CC1 the “activity, negative = toxicity” value was -18.5%.
For COc1ccc(CNS(=O)(=O)c2cc(-c3cc(C)no3)ccc2C(C)C)cc1, the Potency was 3.66 µM (active).
For Nc1ncnc2c1ncn2[C@@H]1O[C@H](C(=O)N2CCCN(Cc3ccccc3F)CC2)[C@@H](O)[C@H]1O, the “activity, negative = toxicity” value was 12.2%.
For COC(=O)c1cn(CC(=O)NCc2cccs2)c2ccccc12, the “activity, negative = toxicity” value was -28%.
In the case of Cc1cc(N)n2nc(-c3ccc(C(C)(C)C)cc3)cc2n1, the Potency is reported as 20.6 µM (active).
For Cc1cc(=O)c2ccc(NC(=O)c3ccccc3)cc2[nH]1, the “activity, negative = toxicity” value was 21.6%.
In the case of CCCCCNC(=O)C1C(=O)Nc2ccccc2C(=O)N1C(C)(C)C (stereo not drawn), the “activity, negative = toxicity” value is reported as 10.7%.
For COc1ccc2sc(-c3ccc(N(C)C)cc3)c(-c3ccc4cc[nH]c4c3)c2c1, the “activity, negative = toxicity” value was -3.08%.
With CCOC(=O)C1(C)CCCN(C(=O)c2ccc(F)c(Cl)c2)C1 (stereo not drawn) the “activity, negative = toxicity” value was 1.41%.
With CC1CC(NC(=S)N(C)C)CC(C)(C)C1 (stereo not drawn) the “activity, negative = toxicity” value was 3.3%.
With COc1ccc(-c2c(C)cc3oc(=O)cc(-c4ccccc4)c3c2C)cc1F the “activity, negative = toxicity” value was 13.4%.
In the case of O=C(NCCC1CCCCN1S(=O)(=O)c1ccc(F)cc1)C(=O)NC1CC1 (stereo not drawn), the “activity, negative = toxicity” value is reported as 11.8%.
In the case of COc1ccc(-c2csc(C(O)c3cccc(Cl)c3)n2)cn1 (stereo not drawn), the “activity, negative = toxicity” value is reported as -28.4%.
In the case of Clc1cccc(-c2nc(NCC3CCCO3)c3ccccc3n2)c1 (stereo not drawn), the “activity, negative = toxicity” value is reported as -27.2%.
With COc1cccc(/C=C/c2ccc3ccccc3n2)c1OC(C)=O the Potency was 11.6 µM (active).
In the case of Cc1ccc(NC(=S)N(CCCN2CCC(C)CC2)Cc2ccco2)cc1, the “activity, negative = toxicity” value is reported as -5.45%.
In the case of c1cc(-c2ccc3[nH]ccc3c2)n2ccnc2c1, the “activity, negative = toxicity” value is reported as -28%.
In the case of COc1ccc(-n2nc3c(N4CCC(C(=O)NCc5ccccc5)CC4)nnc(C)c3c2C)cc1, the “activity, negative = toxicity” value is reported as -28.5%.
For O=C(NCCc1ccccc1)C1CCN(S(=O)(=O)c2ccc(Br)s2)CC1, the “activity, negative = toxicity” value was -5.3%.
With CCCNC(=O)c1cc(C2CCCCN2S(=O)(=O)c2cn(C)cn2)on1 (stereo not drawn) the “activity, negative = toxicity” value was 0%.
For O=C(Nc1cccc(-c2cscn2)c1)C1CCN(Cc2ccsc2)CC1, the “activity, negative = toxicity” value was -10.5%.
In the case of COC(=O)c1ccc(NCC(=O)c2ccccc2)cc1, the “activity, negative = toxicity” value is reported as -4.43%.
For Cc1ccccc1N1C(=O)C2ON(c3ccccc3)C(c3ccncc3)C2C1=O (stereo not drawn), the “activity, negative = toxicity” value was 4.69%.
In the case of CCCCCC(=O)N1C[C@H](O)[C@@H](n2cc(COC(=O)c3ccccc3)nn2)C[C@@H]1c1ccc(C)cc1, the “activity, negative = toxicity” value is reported as -9.31%.
With CCOc1ccc(-c2cc(C(=O)N/N=C/c3ccc(O)cc3)c3ccccc3n2)cc1 the Potency was 5.8 µM (active).
In the case of O=C(NNC(=O)c1ccccc1O)c1ccccc1O, the Potency is reported as 9.2 µM (active).
In the case of CCOC(=O)[C@]12CCCC=C1N(CCC1=CCCCC1)C(=O)[C@H](CC(=O)N1CCCCC1)C2, the “activity, negative = toxicity” value is reported as -15.9%.
With Cc1onc(-c2ccccc2Cl)c1C(=O)OCc1nnc(-c2ccccc2)o1 the “activity, negative = toxicity” value was -11%.
With CCOC(=O)N1CCN(C(=O)c2ccccc2N(Cc2ccccc2)S(=O)(=O)c2ccc(OC)cc2)CC1 the Potency was 3.26 µM (active).
For C[C@H](CO)N1C[C@H](C)[C@@H](CN(C)S(=O)(=O)c2ccc(Oc3ccccc3)cc2)OCc2cn(nn2)CCCC1=O, the “activity, negative = toxicity” value was -12.2%.
With COc1ccc(NC(=O)COC(=O)C2COc3ccccc3O2)cc1 (stereo not drawn) the “activity, negative = toxicity” value was 4.67%.
With Cc1nc(-c2ccc(Cl)cc2)sc1C(=O)NN the Potency was 10.3 µM (active).
In the case of CCCCCNC(=O)C(c1ccc(OC)cc1)n1c(=O)c(-c2ccccc2)nc2ccccc21 (stereo not drawn), the “activity, negative = toxicity” value is reported as -17.2%.
With CC(C)n1c(-c2cccs2)nc2ccccc21 the “activity, negative = toxicity” value was -1.39%.
In the case of CCc1c(N=O)c(-c2ccccc2)n(O)[n+]1[O-], the “activity, negative = toxicity” value is reported as -7.78%.
For C=CCSC1=C(C#N)C(c2cc(Br)c(O)c(OC)c2)CC(=O)N1 (stereo not drawn), the “activity, negative = toxicity” value was -15.3%.
In the case of CCN(CC)CCCC(C)n1c2nc(=O)[nH]c(=O)c-2nc2cc(Cl)ccc21 (stereo not drawn), the Potency is reported as 16.4 µM (active).
With O=C(/C(=C/c1cccc(Cl)c1)c1nc2ccccc2[nH]1)c1ccccc1 the Potency was 3.26 µM (active).
For NS(=O)(=O)c1ccc(NC(=O)CSc2nnc3c(n2)[nH]c2ccccc23)cc1, the “activity, negative = toxicity” value was 0.787%.
For CC1(C(=O)NS(=O)(=O)c2ccc(Cl)cc2)CCN1C(=O)CC1CCCC1 (stereo not drawn), the “activity, negative = toxicity” value was 28.5%.
In the case of CN(c1ccccc1)S(=O)(=O)c1cc(C(=O)Nc2nc3ccccc3[nH]2)ccc1Cl, the “activity, negative = toxicity” value is reported as -26.3%.
In the case of CC1(Oc2ccc(Cl)cc2)CCN(Cc2csc3ccccc23)C1 (stereo not drawn), the “activity, negative = toxicity” value is reported as 14.1%.
In the case of O=c1[nH]c2cccnc2n(CCNc2ncc(C(F)(F)F)cc2Cl)c1=O, the “activity, negative = toxicity” value is reported as -16.6%.
